Measured values as given in PubChem BioAssay AID2551 (National Center for Advancing Translational Sciences (NCATS), 2010).
Several values for one entry are separate records, joined by “and”; a condition that tells them apart may be missing. Equal values may be shown once. Among all 310,000 compounds or so, about 17,000 (5.5%) were called active. About 11% were inconclusive and are not listed. The call rests on the fitted dose curve; in most records, active means well fitted inhibition curve with a large enough effect; inconclusive means small, poorly fitted or top-dose-only effect, or effect the other way; inactive means no such curve, though single readings can be large or run the other way. Many of the other results were omitted from the sample, so actives are more common in it than they were.

Biological target: Nuclear receptor ROR-gamma (Mus musculus) (UniProt P51450)
Assay: qHTS for inhibitors of ROR gamma transcriptional activity; further: nearly all actives have a fitted effect of over 60% in size
Conditions: Drosophila S2 Gal4-RORgamma UAS-luciferase reporter, 20 h; series mostly up to 53.6 µM
In short: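 Using a luciferase readout, inhibitors were identified by reduced reporter activity in Drosophila cells coexpressing a copper-inducible Gal4–ROR gamma fusion and UAS-driven Photinus luciferase, incubated 20 hr after 700 uM copper sulfate.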
Potency means the concentration at half of the fitted maximal effect.

Nuclear receptor ROR-gamma (Mus musculus), sequence (P51450 whole entry, looked up): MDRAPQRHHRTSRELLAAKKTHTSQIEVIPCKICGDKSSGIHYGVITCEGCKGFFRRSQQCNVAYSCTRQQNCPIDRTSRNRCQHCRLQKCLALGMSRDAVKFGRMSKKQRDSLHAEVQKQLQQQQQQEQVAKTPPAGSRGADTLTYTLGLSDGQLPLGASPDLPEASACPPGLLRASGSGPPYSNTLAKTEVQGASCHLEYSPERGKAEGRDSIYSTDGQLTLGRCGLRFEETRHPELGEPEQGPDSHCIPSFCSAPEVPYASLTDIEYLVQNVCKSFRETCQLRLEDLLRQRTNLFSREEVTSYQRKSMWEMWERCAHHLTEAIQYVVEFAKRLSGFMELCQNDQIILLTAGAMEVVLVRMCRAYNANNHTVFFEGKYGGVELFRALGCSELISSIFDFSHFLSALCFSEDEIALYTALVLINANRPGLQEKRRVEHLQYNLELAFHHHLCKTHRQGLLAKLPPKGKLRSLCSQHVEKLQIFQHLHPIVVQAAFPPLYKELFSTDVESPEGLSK

Potency, active:
CCCc1cc(-c2n[nH]c(=S)n2CC)c2ccccc2n1 11.2 µM, C(=N\Nc1ccc2ccccc2n1)/c1ccc2c(c1)OCO2 8.91 µM, Cc1ccccc1-n1c(C)cc(/C=N/NC(=O)c2ccc(CN3CCOCC3)cc2)c1C 10 µM, Cn1c(CCCOc2ccc(Cl)cc2Cl)n[nH]c1=S 6.31 µM, CCCn1c(C(O)c2cc(OC)ccc2OC)nc2ccccc21 (stereo not given) 17.8 µM, N#Cc1c(N2CCCCC2)nc(N)c2c(N)nc(SCC(=O)O)cc12 3.98 µM, CCCOc1ccc(-c2c(C(=O)N/N=C/c3ccco3)nnn2-c2nonc2N)cc1 11.2 µM, CCC(C)NC(=O)c1c(N)n(/N=C/c2cccs2)c2nc3ccccc3nc12 (stereo not given) 10 µM, COc1ccc(OC)c(C2C3=C(N=c4s/c(=C\c5cccc(O)c5)c(=O)n42)c2ccccc2CC3)c1 (stereo not given) 12.6 µM, CCSc1nnc(-c2cc3c(s2)-c2ccccc2CC3)o1 1 µM, CC1=NN(C(=O)c2ccccc2Br)C(O)(c2cccnc2)C1 (stereo not given) 5.62 µM, COc1ccc(/C=C/C(=O)c2ccc(OC)cc2O)cc1 8.91 µM and 316 nM

Potency, inactive:
COc1c(Cl)cc(C(=O)Nc2ccc(Cl)cn2)cc1Cl, C[C@H](NC(=O)C1CCN(S(=O)(=O)c2ccccc2)CC1)C(=O)NCc1ccccc1, Cc1nn(Cc2ccccc2)c(C)c1NS(=O)(=O)c1ccccc1, COc1ccc2oc(C(=O)NCC(Cc3ccccc3)N(C)C)c(C)c2c1 (stereo not given), CCOc1ccc(S(=O)(=O)N2CCN=C2Cc2ccccc2)cc1C, Cc1ccc(NC(=O)N2CCC(O)(c3cccnc3)CC2)cc1, CCOC(=O)c1c(C)c(C(=O)NCCc2ccc(S(N)(=O)=O)cc2)c(C)n1CC, C/C(N)=C(/C#N)C(=O)COC(=O)C1=NN(c2ccccc2)C(=O)CC1, Cc1cccc(NC(=O)c2ccc(OCC(=O)NCc3ccccc3)cc2)c1C, Cc1ccc(OCC(=O)Nc2ccc(C(=O)O)cc2NC(=O)COc2ccc(C)c(C)c2)cc1C, CCC1=C/C(=C\c2ccc3c(c2)OCO3)C(=O)S1, CC(OC(=O)c1ccc2ccccc2n1)C(=O)c1ccccc1 (stereo not given), Cc1cccc(N(C(=O)Cn2nnc(-c3ccc(C)o3)n2)C(C(=O)NC2CCCC2)c2ccncc2)c1 (stereo not given), O=C(COc1ccc2c3c(c(=O)oc2c1)CCCC3)NCC(O)c1ccccc1 (stereo not given), COc1cccc(CNC(=O)CCN2C(=S)NC(C)(C)CC2C)c1 (stereo not given), Cc1ccc(C)c(C(C)NC(=O)C2CCCO2)c1 (stereo not given), COCc1ccc(C(=O)NC2CC(C)(C)Cc3c2cnn3-c2ccc(C)cc2)o1 (stereo not given), CCn1ccnc1CNC(=O)CC1C(=O)NCCN1CCCc1ccccc1 (stereo not given), Cc1ccc(S(=O)(=O)N2CCCC(C(=O)N3CCN(C)CC3)C2)cc1 (stereo not given), CC1CCN(c2ccc(C(=O)Nc3nnc(C4CC4)s3)cc2[N+](=O)[O-])CC1, Cc1ccc(CN(C)Cc2cc(=O)oc3cc(C)c(Cl)cc23)cc1, Cc1cc(C)c(S(=O)(=O)c2cc(F)ccc2C)c(=O)[nH]1, CCOC(=O)COc1nc(C)cc(C(F)(F)F)c1C#N, O=c1nc(N/N=C/c2ccco2)cn[nH]1, COc1ccccc1CNc1nc(-c2c(C)noc2C)nc2ccccc12, COCCCN1C(=O)c2ccc(C(=O)OCC(=O)NCc3ccccc3OC)cc2C1=O, Nc1ccn(C2CC(O)C(CO)O2)c(=O)n1 (stereo not given), Cc1cc(C)cc(OCC(=O)NC(C)c2ccccc2)c1 (stereo not given), Cc1ccc(S(=O)(=O)NNC(=O)/C=C/c2cccc(F)c2)cc1, Cc1ccccc1CN1CCNC(=O)C1CC(=O)NCCC1=CCCCC1 (stereo not given), CCOc1ccc(C(=O)Nc2cccc(SC)c2)cc1, COc1ccc(NC(=O)N2CCC(Cc3ccccc3)CC2)cc1, CCOc1ccc(NC(=O)CC(Cc2ccc(Cl)cc2)C(=O)O)cc1 (stereo not given), CC(=O)CCC(=O)c1ccc2ccccc2c1, COc1ccc(C(CNCC(=O)Nc2ccccc2F)N(C)C)cc1 (stereo not given), O=C1CN(C(=O)c2cc(F)cc(F)c2)c2ccccc2N1, CCOC(=O)c1c(NC(=O)CSc2nnc(C)c(=O)[nH]2)sc2c1CCC2, CC(=O)c1ccc2c(ccc3ccccc32)c1, Cc1noc(C)c1CCC(=O)N1CCCC(CO)(Cc2ccccc2)C1 (stereo not given), C/C(Cc1ccccc1)=N\NC(=O)CNC(=O)c1ccc2c(c1)OCCO2, CN1/C(=C\C(=O)c2cccnc2Cl)C(C)(C)c2ccccc21, CCOC(=O)c1c(NC(=O)C(C)Sc2c[nH]c3ccccc23)sc2c1CCC2 (stereo not given), O=C(NNC(=O)c1ccco1)Nc1ccccc1, COc1ccccc1N1CCN(C(=O)c2cc(=O)c3cc(C)ccc3o2)CC1, CCc1ccccc1N(CC(=O)NCC1CCCO1)C(=O)CCC(=O)Nc1nccs1 (stereo not given), O=C(COc1ccc(S(=O)(=O)Nc2cccc(C(F)(F)F)c2)cc1)N1CCOCC1, Nc1nnn(CC(=O)N/N=C/c2ccc(O)cc2)n1, Cc1ccccc1NC(=O)CCNS(=O)(=O)c1ccc2[nH]c(=O)oc2c1, O=C(CCC1CCN(C(=O)c2cccc(Cl)c2F)CC1)Nc1ccccc1, O=C(c1n[nH]c2c1CCC2)N1CCCC(Nc2cccc(F)c2)C1 (stereo not given), CCOC(=O)C1CCCN(S(=O)(=O)c2ccc3c(c2)C(C)(C)C(=O)N3C)C1 (stereo not given), COc1cccc(NC(=O)C(C)Oc2ccccc2)c1 (stereo not given), CC1CCCCC1NC(=O)c1cn(C)c2ccc(S(=O)(=O)N3CCOCC3)cc2c1=O (stereo not given), COC(=O)c1ccc(NC(=S)NN2CCOCC2)cc1, COc1cccc(Cn2c(=O)c(C)nc3cnc(Oc4ccccc4)nc32)c1, O=C(CN1CCCCCC1)Nc1ccc(Cl)cc1F, COc1ccc(/C=N/OCc2ccccc2C#N)c(OC)c1, CC(=O)NCCc1ccc(S(=O)(=O)Nc2ccc(C)c(S(=O)(=O)N3CCOCC3)c2)cc1
